Test in all cases: PBM; 200 nM protein, PBS
Holding throughout (details): dsDNA, one strand shown

In assay [1] the target is SHOX (Homo sapiens, UniProt O15266 103-189).
Assay [2] concerns the target HOXB9 (Homo sapiens, UniProt P17482 171-250, T197M).
For assay [3], the target named is HOXB9 (Homo sapiens, UniProt P17482 171-250).
In assay [4] the target is SHOX (Homo sapiens, UniProt O15266 103-189, R173C).
Assay [5] concerns the target HOXB9 (Homo sapiens, UniProt P17482 171-250, R186Q).
In another assay the target is T1, PAX4 (Homo sapiens, UniProt O43316 9-242, R200K).
T1 sequence: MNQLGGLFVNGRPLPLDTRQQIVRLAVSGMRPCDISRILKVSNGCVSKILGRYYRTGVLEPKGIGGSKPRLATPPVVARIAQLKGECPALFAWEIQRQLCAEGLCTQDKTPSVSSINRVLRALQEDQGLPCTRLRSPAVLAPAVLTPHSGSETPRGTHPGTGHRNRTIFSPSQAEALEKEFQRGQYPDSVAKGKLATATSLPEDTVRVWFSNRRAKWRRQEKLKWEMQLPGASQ

The target of assay [6] is HOXA7 (Homo sapiens, UniProt P31268 116-202).
HOXA7 (Homo sapiens, UniProt P31268 116-202), sequence (P31268 116-202): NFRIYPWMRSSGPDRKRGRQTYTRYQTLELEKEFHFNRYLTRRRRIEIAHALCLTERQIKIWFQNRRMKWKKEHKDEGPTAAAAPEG
The target in assay [7] is HOXB6 (Homo sapiens, UniProt P17509 132-218, K202E).
HOXB6 (Homo sapiens, UniProt P17509 132-218, K202E), sequence (P17509 132-218 K202E): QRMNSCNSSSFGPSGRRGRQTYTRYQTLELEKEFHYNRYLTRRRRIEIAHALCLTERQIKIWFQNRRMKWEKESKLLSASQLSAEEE
For assay [8], the target named is HOXA7 (Homo sapiens, UniProt P31268 116-202, W177C).
HOXA7 (Homo sapiens, UniProt P31268 116-202, W177C), sequence (P31268 116-202 W177C): as the sequence (P31268 116-202) above, with W62C counted along it
Assay [9] has as its target HOXB6 (Homo sapiens, UniProt P17509 132-218).
Assay [10] has as its target HOXD13 (Homo sapiens, UniProt P35453 263-343, T313R).
For assay [11], the target named is HOXD13 (Homo sapiens, UniProt P35453 263-343).
HOXD13 (Homo sapiens, UniProt P35453 263-343), sequence (P35453 263-343): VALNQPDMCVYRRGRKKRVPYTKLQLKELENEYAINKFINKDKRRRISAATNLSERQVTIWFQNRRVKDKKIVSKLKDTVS
The target in assay [12] is HOXD13 (Homo sapiens, UniProt P35453 263-343, T313A).
HOXD13 (Homo sapiens, UniProt P35453 263-343, T313A), sequence (P35453 263-343 T313A): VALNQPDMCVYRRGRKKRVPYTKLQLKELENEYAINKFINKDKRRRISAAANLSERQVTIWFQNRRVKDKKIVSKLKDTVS
Assay [13] has as its target HOXC10 (Homo sapiens, UniProt Q9NYD6 254-340).
The target of assay [14] is HOXC10 (Homo sapiens, UniProt Q9NYD6 254-340, K271E).
HOXC10 (Homo sapiens, UniProt Q9NYD6 254-340, K271E), sequence (Q9NYD6 254-340 K271E): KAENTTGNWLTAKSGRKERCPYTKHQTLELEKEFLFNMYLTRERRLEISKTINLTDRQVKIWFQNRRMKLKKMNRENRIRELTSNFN
For assay [15], the target named is HOXC9 (Homo sapiens, UniProt P31274 178-260, K195R).
HOXC9 (Homo sapiens, UniProt P31274 178-260, K195R), sequence (P31274 178-260 K195R): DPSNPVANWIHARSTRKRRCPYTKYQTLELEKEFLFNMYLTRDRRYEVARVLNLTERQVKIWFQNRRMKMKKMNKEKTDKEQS
Another assay deals with T2, VENTX (Homo sapiens, UniProt O95231 78-163).
T2 sequence: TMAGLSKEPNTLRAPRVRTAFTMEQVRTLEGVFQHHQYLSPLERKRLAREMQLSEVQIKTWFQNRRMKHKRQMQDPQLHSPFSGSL

In assay [16] the target is HOXC9 (Homo sapiens, UniProt P31274 178-260).
HOXC9 (Homo sapiens, UniProt P31274 178-260), sequence (P31274 178-260): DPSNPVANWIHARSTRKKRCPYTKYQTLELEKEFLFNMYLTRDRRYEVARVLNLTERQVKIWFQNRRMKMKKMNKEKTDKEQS
Assay [17] addresses HOXC9 (Homo sapiens, UniProt P31274 178-260, R193K).
Assay [18] has as its target HOXC9 (Homo sapiens, UniProt P31274 178-260, R222W).

HOXC9 (Homo sapiens, UniProt P31274 178-260, R193K), sequence (P31274 178-260 R193K): as the sequence (P31274 178-260) above, with R16K counted along it
SHOX (Homo sapiens, UniProt O15266 103-189), sequence (O15266 103-189): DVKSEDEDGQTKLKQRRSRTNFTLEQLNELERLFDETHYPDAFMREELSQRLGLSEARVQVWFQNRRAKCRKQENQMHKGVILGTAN
HOXC9 (Homo sapiens, UniProt P31274 178-260, R222W), sequence (P31274 178-260 R222W): as the sequence (P31274 178-260) above, with R45W counted along it
HOXB9 (Homo sapiens, UniProt P17482 171-250, T197M), sequence (P17482 171-250 T197M): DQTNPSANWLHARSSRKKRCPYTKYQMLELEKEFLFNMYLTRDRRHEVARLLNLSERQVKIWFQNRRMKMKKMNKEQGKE
HOXB6 (Homo sapiens, UniProt P17509 132-218), sequence (P17509 132-218): as the sequence (P17509 132-218 K202E) above, with E71K counted along it
HOXB9 (Homo sapiens, UniProt P17482 171-250), sequence (P17482 171-250): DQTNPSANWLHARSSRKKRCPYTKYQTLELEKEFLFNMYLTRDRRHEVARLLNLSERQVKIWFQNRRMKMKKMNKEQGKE
HOXB9 (Homo sapiens, UniProt P17482 171-250, R186Q), sequence (P17482 171-250 R186Q): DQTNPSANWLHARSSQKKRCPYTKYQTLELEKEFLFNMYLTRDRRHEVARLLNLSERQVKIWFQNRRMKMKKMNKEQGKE
HOXD13 (Homo sapiens, UniProt P35453 263-343, T313R), sequence (P35453 263-343 T313R): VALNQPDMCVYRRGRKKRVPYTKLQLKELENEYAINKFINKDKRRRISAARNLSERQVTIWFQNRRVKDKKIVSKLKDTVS
SHOX (Homo sapiens, UniProt O15266 103-189, R173C), sequence (O15266 103-189 R173C): as the sequence (O15266 103-189) above, with R71C counted along it
HOXC10 (Homo sapiens, UniProt Q9NYD6 254-340), sequence (Q9NYD6 254-340): as the sequence (Q9NYD6 254-340 K271E) above, with E18K counted along it

Consider CGGGAGAG, for which the binding signal with SHOX [1] was 6.89 upbm affinity estimate (log intensity, higher = more binding, comparable within an allelic series); in the assay with HOXB9 [2] it was 8.56 upbm affinity estimate (log intensity, higher = more binding, comparable within an allelic series); with HOXB9 [3], 8.56 upbm affinity estimate (log intensity, higher = more binding, comparable within an allelic series); with SHOX [4], 7.16 upbm affinity estimate (log intensity, higher = more binding, comparable within an allelic series); in the assay with HOXB9 [5], 8.56 upbm affinity estimate (log intensity, higher = more binding, comparable within an allelic series).
On to CGGCGAGC, for which the binding signal with SHOX [1] was 7.05 upbm affinity estimate (log intensity, higher = more binding, comparable within an allelic series); with SHOX [4] it was 7.11 upbm affinity estimate (log intensity, higher = more binding, comparable within an allelic series).
As for GACTCGGC, the binding signal in the assay with SHOX [1] was 7.16 upbm affinity estimate (log intensity, higher = more binding, comparable within an allelic series); in the assay with SHOX [4] it was 7.19 upbm affinity estimate (log intensity, higher = more binding, comparable within an allelic series).
Consider GACTGGCC, for which the binding signal with SHOX [1] is 7.34 upbm affinity estimate (log intensity, higher = more binding, comparable within an allelic series); with SHOX [4] it was 7.31 upbm affinity estimate (log intensity, higher = more binding, comparable within an allelic series).
For TAAATTAA, the binding signal was 11.8 upbm affinity estimate (log intensity, higher = more binding, comparable within an allelic series) with SHOX [1]; 9.99 upbm affinity estimate (log intensity, higher = more binding, comparable within an allelic series) with HOXB9 [2]; 11.8 upbm affinity estimate (log intensity, higher = more binding, comparable within an allelic series) in the assay with PAX4; 9.24 upbm affinity estimate (log intensity, higher = more binding, comparable within an allelic series) with SHOX [4].
Regarding TCCATTAA, the binding signal with HOXB9 [2] was 9.97 upbm affinity estimate (log intensity, higher = more binding, comparable within an allelic series); with HOXA7 [6] it was 11.2 upbm affinity estimate (log intensity, higher = more binding, comparable within an allelic series); with HOXB6 [7], 9.96 upbm affinity estimate (log intensity, higher = more binding, comparable within an allelic series); with HOXB9 [5], 11.5 upbm affinity estimate (log intensity, higher = more binding, comparable within an allelic series); with HOXA7 [8] it was 8.72 upbm affinity estimate (log intensity, higher = more binding, comparable within an allelic series); with HOXB6 [9] it was 11.7 upbm affinity estimate (log intensity, higher = more binding, comparable within an allelic series).
As to GCCGCTCC, the binding signal with HOXD13 [10] is 9.38 upbm affinity estimate (log intensity, higher = more binding, comparable within an allelic series); in the assay with HOXD13 [11], 9.56 upbm affinity estimate (log intensity, higher = more binding, comparable within an allelic series); with HOXD13 [12] it was 9.61 upbm affinity estimate (log intensity, higher = more binding, comparable within an allelic series).
For CGTGCCTC, the binding signal is 8.3 upbm affinity estimate (log intensity, higher = more binding, comparable within an allelic series) with HOXB9 [2]; 10 upbm affinity estimate (log intensity, higher = more binding, comparable within an allelic series) with HOXC10 [13]; 8.93 upbm affinity estimate (log intensity, higher = more binding, comparable within an allelic series) with HOXB6 [7]; 8.2 upbm affinity estimate (log intensity, higher = more binding, comparable within an allelic series) with HOXB9 [3]; 9.99 upbm affinity estimate (log intensity, higher = more binding, comparable within an allelic series) with HOXC10 [14]; 8.24 upbm affinity estimate (log intensity, higher = more binding, comparable within an allelic series) with HOXB9 [5]. In addition, the binding signal in the assay with HOXB6 [9] was 8.84 upbm affinity estimate (log intensity, higher = more binding, comparable within an allelic series).
CGGGCTAG: the binding signal was 9.53 upbm affinity estimate (log intensity, higher = more binding, comparable within an allelic series) in the assay with HOXC9 [15]; 7.75 upbm affinity estimate (log intensity, higher = more binding, comparable within an allelic series) with VENTX; 9.6 upbm affinity estimate (log intensity, higher = more binding, comparable within an allelic series) with HOXC9 [16]; 9.56 upbm affinity estimate (log intensity, higher = more binding, comparable within an allelic series) in the assay with HOXD13 [10]; 9.51 upbm affinity estimate (log intensity, higher = more binding, comparable within an allelic series) with HOXC9 [17]; 9.47 upbm affinity estimate (log intensity, higher = more binding, comparable within an allelic series) in the assay with HOXD13 [11]. The binding signal with HOXD13 [12] was 9.73 upbm affinity estimate (log intensity, higher = more binding, comparable within an allelic series); with HOXC9 [18], 9.67 upbm affinity estimate (log intensity, higher = more binding, comparable within an allelic series).
Turning to ACCATTAA, the binding signal in the assay with HOXB9 [2] was 10.1 upbm affinity estimate (log intensity, higher = more binding, comparable within an allelic series); with HOXC9 [15], 12.7 upbm affinity estimate (log intensity, higher = more binding, comparable within an allelic series); with HOXA7 [6], 11.7 upbm affinity estimate (log intensity, higher = more binding, comparable within an allelic series); with HOXB6 [7], 10.1 upbm affinity estimate (log intensity, higher = more binding, comparable within an allelic series); with HOXB9 [3] it was 11.8 upbm affinity estimate (log intensity, higher = more binding, comparable within an allelic series); with HOXC9 [16] it was 12.7 upbm affinity estimate (log intensity, higher = more binding, comparable within an allelic series). The binding signal in the assay with HOXC9 [17] was 12.6 upbm affinity estimate (log intensity, higher = more binding, comparable within an allelic series); with HOXC10 [14], 11.9 upbm affinity estimate (log intensity, higher = more binding, comparable within an allelic series); with HOXB9 [5] it was 11.6 upbm affinity estimate (log intensity, higher = more binding, comparable within an allelic series); with HOXC9 [18], 10.9 upbm affinity estimate (log intensity, higher = more binding, comparable within an allelic series); with HOXA7 [8], 8.92 upbm affinity estimate (log intensity, higher = more binding, comparable within an allelic series); with HOXB6 [9], 12 upbm affinity estimate (log intensity, higher = more binding, comparable within an allelic series).
On to GACCAGGC, for which the binding signal in the assay with HOXB9 [2] is 8.29 upbm affinity estimate (log intensity, higher = more binding, comparable within an allelic series); with VENTX, 8.13 upbm affinity estimate (log intensity, higher = more binding, comparable within an allelic series); with HOXA7 [6], 8.38 upbm affinity estimate (log intensity, higher = more binding, comparable within an allelic series); in the assay with PAX4, 9.22 upbm affinity estimate (log intensity, higher = more binding, comparable within an allelic series); with HOXB9 [3] it was 8.23 upbm affinity estimate (log intensity, higher = more binding, comparable within an allelic series); with HOXB9 [5], 8.26 upbm affinity estimate (log intensity, higher = more binding, comparable within an allelic series). In addition, the binding signal with HOXA7 [8] is 8.39 upbm affinity estimate (log intensity, higher = more binding, comparable within an allelic series).
In the case of CCGCCTAG, the binding signal in the assay with HOXB9 [2] was 8.4 upbm affinity estimate (log intensity, higher = more binding, comparable within an allelic series); in the assay with HOXB9 [3], 8.41 upbm affinity estimate (log intensity, higher = more binding, comparable within an allelic series); in the assay with HOXB9 [5], 8.38 upbm affinity estimate (log intensity, higher = more binding, comparable within an allelic series).
Take CGCAGACC: the binding signal with VENTX was 7.99 upbm affinity estimate (log intensity, higher = more binding, comparable within an allelic series).
Same read-out and setting: the same measure for GCCGCCGC: 7.88 upbm affinity estimate (log intensity, higher = more binding, comparable within an allelic series).
On the same count and under the same terms, the same measure for ATCATTAG: 12.5 upbm affinity estimate (log intensity, higher = more binding, comparable within an allelic series).
Take TCATTAAA: the binding signal in the assay with HOXB9 [2] is 10.2 upbm affinity estimate (log intensity, higher = more binding, comparable within an allelic series); with HOXC9 [15], 13 upbm affinity estimate (log intensity, higher = more binding, comparable within an allelic series); in the assay with HOXA7 [6] it was 11.6 upbm affinity estimate (log intensity, higher = more binding, comparable within an allelic series); with HOXC10 [13], 12.6 upbm affinity estimate (log intensity, higher = more binding, comparable within an allelic series); with HOXB6 [7], 10.1 upbm affinity estimate (log intensity, higher = more binding, comparable within an allelic series); in the assay with HOXB9 [3], 12.2 upbm affinity estimate (log intensity, higher = more binding, comparable within an allelic series). For the same sequence, the binding signal in the assay with HOXC9 [16] is 12.9 upbm affinity estimate (log intensity, higher = more binding, comparable within an allelic series); with HOXD13 [10], 10.8 upbm affinity estimate (log intensity, higher = more binding, comparable within an allelic series); in the assay with HOXC9 [17] it was 12.9 upbm affinity estimate (log intensity, higher = more binding, comparable within an allelic series); with HOXD13 [11] it was 11.9 upbm affinity estimate (log intensity, higher = more binding, comparable within an allelic series); with HOXC10 [14], 12.4 upbm affinity estimate (log intensity, higher = more binding, comparable within an allelic series); with HOXD13 [12] it was 11.7 upbm affinity estimate (log intensity, higher = more binding, comparable within an allelic series). In addition, the binding signal in the assay with HOXB9 [5] is 12 upbm affinity estimate (log intensity, higher = more binding, comparable within an allelic series); in the assay with HOXC9 [18], 11.2 upbm affinity estimate (log intensity, higher = more binding, comparable within an allelic series); in the assay with HOXA7 [8] it was 9 upbm affinity estimate (log intensity, higher = more binding, comparable within an allelic series); with HOXB6 [9], 11.9 upbm affinity estimate (log intensity, higher = more binding, comparable within an allelic series).

(Values after article PMC11006913.)
